Among the data in PubChem BioAssay (NCATS) are outcome, Potency and activation values, retold here.

The target of experiment [1] is ATP-dependent 6-phosphofructokinase (Trypanosoma brucei brucei) (UniProt O15648). The experiment is described as follows: qHTS Assay to Find Inhibitors of T. brucei phosphofructokinase: hit validation (AID 492961).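 Further: luminescence reports ADP formed as PFK phosphorylates fructose-6-phosphate with ATP.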 The settings on record: T. brucei PFK, ADP-Glo luminescence; series mostly up to 51.4 µM. In outline: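 In this biochemical qHTS validation, titrated compounds were tested against 1.25 nM PFK with 0.1 mM ATP and 0.5 mM F6P. Percent activity came from controls lacking or containing enzyme.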
Chain of ATP-dependent 6-phosphofructokinase (Trypanosoma brucei brucei) (O15648 whole entry, looked up): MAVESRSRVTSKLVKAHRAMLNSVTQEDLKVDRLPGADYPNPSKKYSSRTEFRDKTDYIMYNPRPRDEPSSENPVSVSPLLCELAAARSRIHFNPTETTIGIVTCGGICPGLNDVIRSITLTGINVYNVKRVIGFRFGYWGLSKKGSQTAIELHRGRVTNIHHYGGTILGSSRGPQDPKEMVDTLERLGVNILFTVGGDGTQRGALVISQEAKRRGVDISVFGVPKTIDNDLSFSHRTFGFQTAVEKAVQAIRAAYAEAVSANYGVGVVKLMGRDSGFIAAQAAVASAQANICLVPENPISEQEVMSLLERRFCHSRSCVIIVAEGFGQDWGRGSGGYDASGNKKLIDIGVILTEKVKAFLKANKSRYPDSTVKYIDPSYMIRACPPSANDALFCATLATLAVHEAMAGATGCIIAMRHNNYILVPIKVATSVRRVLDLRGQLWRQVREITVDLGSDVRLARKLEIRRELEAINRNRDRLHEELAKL

In experiment [2] the target is Chromobox protein homolog 1 (Homo sapiens) (UniProt P83916). Kind of experiment: qHTS Validation Assay for Inhibitors of HP1-beta Chromodomain Interactions with Methylated Histone Tails (AID 488953).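 Further: loss of AlphaScreen luminescence from HP1-beta binding biotinylated H3K9me3 peptide; nearly all actives have a fitted effect of over 50% in size.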 The settings on record: HP1-beta chromodomain / methylated histone peptide binding assay; series mostly up to 114 µM. In outline:
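Measured as loss of AlphaScreen luminescence from streptavidin donor and nickel acceptor beads (10 ug/mL final) bridging HP1-beta and biotin-H3(1-18)K9me3, each 50 nM. Compounds met the preassembled complex for 30 min at RT.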

In experiment [3] the target is Methanococcus maripaludis chaperonin (MmCpn) (UniProt Q6LX38). Kind of experiment: High-Throughput Screening for Modulators of Cytosolic Chaperonin Activity: MmCpn Primary Screen (AID 488978). The settings on record: Purified MmCpn ATPase activity, ADP HTRF detection, 10 min; series mostly up to 76.9 µM. In outline: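 HTRF readout (320 nm excitation, 590/665 nm emission) of ADP generated by 50 nM MmCpn hydrolysing 30 uM ATP during 10 min at 37C; compound preincubated 5 min RT.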
Chain of Methanococcus maripaludis chaperonin (MmCpn) (Q6LX38 1-543): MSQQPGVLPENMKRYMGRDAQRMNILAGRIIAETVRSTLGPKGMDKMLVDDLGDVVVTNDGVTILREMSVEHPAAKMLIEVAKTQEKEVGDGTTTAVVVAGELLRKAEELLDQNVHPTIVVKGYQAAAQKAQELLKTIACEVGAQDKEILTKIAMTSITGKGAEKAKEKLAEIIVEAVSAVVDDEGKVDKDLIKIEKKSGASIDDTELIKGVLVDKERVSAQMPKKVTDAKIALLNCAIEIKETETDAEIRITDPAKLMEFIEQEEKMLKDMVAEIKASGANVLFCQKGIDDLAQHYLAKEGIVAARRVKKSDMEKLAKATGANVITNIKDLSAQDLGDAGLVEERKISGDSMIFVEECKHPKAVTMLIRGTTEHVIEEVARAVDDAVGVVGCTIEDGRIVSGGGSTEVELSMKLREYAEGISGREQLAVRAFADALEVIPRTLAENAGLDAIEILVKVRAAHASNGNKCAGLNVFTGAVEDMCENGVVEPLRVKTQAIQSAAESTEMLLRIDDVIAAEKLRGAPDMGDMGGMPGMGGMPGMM

Experiment [4] has as its target Thyrotropin receptor (Homo sapiens) (UniProt P16473). Kind of experiment: qHTS Assay for Antagonists of the Thyroid Stimulating Hormone Receptor (AID 488980). The settings on record: TSHR-expressing cells, cAMP antagonist read-out; series mostly up to 57.5 µM. In outline:
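Inhibition of TSH-stimulated cAMP accumulation was quantified by homogeneous time-resolved FRET in TSHR-transfected HEK293 cells. Agonist: TSH, 4 nM final (EC80).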

Experiment [5] concerns the target D(1A) dopamine receptor (Homo sapiens) (UniProt P21728). The experiment is described as follows: HTS Assay for Allosteric Agonists of the Human D1 Dopamine Receptor: Primary Screen for Agonists (AID 488981). As to conditions: Inducible HEK293 T-REx D1 cells, calcium-flux fluorescence, 180 s kinetic; series mostly up to 41.8 µM. From the text:
Dopamine receptors (DARs) are involved in the etiology and/or therapy of a number of neuropsychiatric and endocrine disorders. For instance, all receptor-based antiparkinsonian drugs work via stimulating the […] DAR subtype whereas all FDA-approved antipsychotic agents are antagonists of this receptor. […] There are three different types of allosteric modulators that we are seeking, two of which will stimulate or augment receptor signaling, allosteric agonists and potentiators, while the third, allosteric antagonists, will attenuate receptor signaling. The present primary screening assay measures compound agonism by tracking calcium flux in a […], inducible Hek293 Trex D1 cell line.
Freshly passaged cells are plated in 1536 well black, clear bottom plates at a density of 4000 cells/well in 3 ul of complete media containing 1x tetracycline inducer. After an overnight incubation at […] in 5% CO2, cells are loaded with 2 ul of the no wash Calcium Assay Kit (ABD Bioquest) and incubated at room temperature for 30 to 90 minutes. […] The plate is measured for kinetically at 1 cycle/sec for 180 seconds and is considered to be the agonist portion of the assay (eg, compounds which activate a positive calcium response during this portion are flagged as potential agonists). Following the 180 second read, 1 ul of an EC20 of dopamine is delivered by an onboard pipette head. […]

Experiment [6] has the same target. Kind of experiment: HTS Assay for Allosteric Agonists of the Human D1 Dopamine Receptor: Primary Screen for Potentiators (AID 488982). As to conditions: HEK293 T-REx D1 inducible cells, calcium flux, kinetic fluorescence; series mostly up to 8.37 µM. In outline: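 Calcium flux in an inducible, force-coupled HEK293 Trex D1 line (overnight at 30 C): agonist mode is the 180 s kinetic read after compound; potentiator mode is the following 180 s read after dopamine at EC20.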

Experiment [7] shares this target. Kind of experiment: HTS Assay for Allosteric Agonists of the Human D1 Dopamine Receptor: Primary Screen for Antagonists (AID 488983).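 Further: calcium flux response to an EC80 dopamine challenge measured with no-wash dye; nearly all actives have a fitted effect of over 65% in size.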 As to conditions: D1 receptor cell assay, antagonist mode, qHTS titration; series mostly up to 41.8 µM. The essentials:
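Screening of inducible HEK293 T-REx D1 cells: compound first, EC80 dopamine 180 s later, each phase read kinetically for calcium over 180 s.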

The nature of experiment [8]: Validation screen for small molecules that induce genotoxicity in human embryonic kidney (HEK293T) cells expressing luciferase-tagged ELG1 (AID 493106). Further: potency means the concentration at half of the fitted maximal effect. The settings on record: luminescence. The essentials: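 Reporter-gene quantitative HTS in HEK293T cells carrying luciferase-tagged ELG1, whose level climbs under genotoxic stress. Compound exposure lasts 16 hr at 37 °C before luciferase detection.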

Experiment [9] addresses Thyrotropin-releasing hormone receptor (Homo sapiens) (UniProt P34981). The experiment is described as follows: qHTS for Small Molecule Agonists and Allosteric Enhancers of Human TRH Receptor: Validation Screen for Agonists (AID 493127;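 active means calcium activation more than 3 SD above the typical response in the agonist read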;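 further: intracellular calcium rise by fluo-8 fluorescence before TRH EC20 addition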). As to conditions: TRH receptor agonist cell assay; at 2 µM; active compounds read high. In outline:
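Gq-coupled calcium mobilization in TRHR cells after compound addition, monitored kinetically with fluo-8 dye on an FDSS reader.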

Experiment [10] concerns the target Transient receptor potential cation channel subfamily V member 1 (Homo sapiens) (UniProt Q8NER1). The experiment is described as follows: HTS Assay for Compounds that Act as Enhancers of the Vanilloid Receptor 1 (AID 488979). The settings on record: TRPV1-expressing cells, enhancer of channel activity, stimulated with capsaicin at EC20; series mostly up to 41.7 µM. In outline:
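Calcium influx kinetics via Fluo-8 (480/520 nm) in TRPV1-expressing cells, 2000/well cultured overnight at 35.5C. Compound-alone read 3 min (agonist phase), followed by EC20 capsaicin challenge for 2 min (enhancer phase).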

A number with no mark means an inactive call. Inconclusive results are not listed. Entries that show only a call come without a potency. Active and inactive are the calls of the source. Unless noted, the call rests on the fitted dose curve; in most records, active means well fitted curve in the direction sought with a large enough effect; inconclusive means small, poorly fitted or top-dose-only effect, or another doubt; inactive means no such curve, though single readings can be large; an effect the other way counts as inactive or inconclusive.

Chain of D(1A) dopamine receptor (Homo sapiens) (P21728 whole entry, looked up): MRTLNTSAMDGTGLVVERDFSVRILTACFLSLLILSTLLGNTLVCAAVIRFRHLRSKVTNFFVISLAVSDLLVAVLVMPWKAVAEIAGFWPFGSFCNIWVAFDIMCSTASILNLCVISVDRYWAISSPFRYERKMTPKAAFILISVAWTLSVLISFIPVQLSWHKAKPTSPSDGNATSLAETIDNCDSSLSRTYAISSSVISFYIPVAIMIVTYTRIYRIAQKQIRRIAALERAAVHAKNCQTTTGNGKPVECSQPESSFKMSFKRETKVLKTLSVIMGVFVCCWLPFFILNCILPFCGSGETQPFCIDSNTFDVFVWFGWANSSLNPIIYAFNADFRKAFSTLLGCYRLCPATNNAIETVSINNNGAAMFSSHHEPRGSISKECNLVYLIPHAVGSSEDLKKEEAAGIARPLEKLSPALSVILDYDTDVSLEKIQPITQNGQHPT
Chain of Thyrotropin-releasing hormone receptor (Homo sapiens) (P34981 whole entry, looked up): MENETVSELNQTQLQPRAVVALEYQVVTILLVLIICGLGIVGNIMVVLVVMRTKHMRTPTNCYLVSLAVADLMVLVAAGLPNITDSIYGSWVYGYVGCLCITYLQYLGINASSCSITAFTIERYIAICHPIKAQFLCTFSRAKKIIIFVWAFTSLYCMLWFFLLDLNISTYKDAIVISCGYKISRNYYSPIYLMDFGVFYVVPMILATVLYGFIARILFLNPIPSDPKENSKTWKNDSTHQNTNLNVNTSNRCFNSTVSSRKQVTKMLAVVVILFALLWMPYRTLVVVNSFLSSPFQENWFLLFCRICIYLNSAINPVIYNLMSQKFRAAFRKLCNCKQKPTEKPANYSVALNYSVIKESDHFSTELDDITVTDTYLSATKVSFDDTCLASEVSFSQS
Chain of Thyrotropin receptor (Homo sapiens) (P16473 whole entry, looked up): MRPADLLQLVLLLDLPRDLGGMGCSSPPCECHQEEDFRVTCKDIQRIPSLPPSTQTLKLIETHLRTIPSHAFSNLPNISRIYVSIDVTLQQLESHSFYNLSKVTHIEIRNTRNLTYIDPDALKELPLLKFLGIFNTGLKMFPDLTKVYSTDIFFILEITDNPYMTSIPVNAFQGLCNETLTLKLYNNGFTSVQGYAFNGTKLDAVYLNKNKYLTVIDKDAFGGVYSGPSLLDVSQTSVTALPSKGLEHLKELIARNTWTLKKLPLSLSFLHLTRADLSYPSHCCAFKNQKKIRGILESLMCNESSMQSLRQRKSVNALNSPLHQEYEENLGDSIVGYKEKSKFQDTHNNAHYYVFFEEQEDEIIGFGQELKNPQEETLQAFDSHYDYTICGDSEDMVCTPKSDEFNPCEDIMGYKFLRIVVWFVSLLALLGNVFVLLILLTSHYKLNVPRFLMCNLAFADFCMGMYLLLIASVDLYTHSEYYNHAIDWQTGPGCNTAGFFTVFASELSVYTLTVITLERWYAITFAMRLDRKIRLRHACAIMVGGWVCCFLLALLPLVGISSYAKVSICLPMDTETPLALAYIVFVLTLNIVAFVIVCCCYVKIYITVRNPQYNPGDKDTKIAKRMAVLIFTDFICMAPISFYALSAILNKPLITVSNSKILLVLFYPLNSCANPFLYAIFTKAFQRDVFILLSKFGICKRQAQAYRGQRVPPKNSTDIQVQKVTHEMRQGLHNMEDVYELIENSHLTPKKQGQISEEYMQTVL
Chain of Transient receptor potential cation channel subfamily V member 1 (Homo sapiens) (Q8NER1 whole entry, looked up): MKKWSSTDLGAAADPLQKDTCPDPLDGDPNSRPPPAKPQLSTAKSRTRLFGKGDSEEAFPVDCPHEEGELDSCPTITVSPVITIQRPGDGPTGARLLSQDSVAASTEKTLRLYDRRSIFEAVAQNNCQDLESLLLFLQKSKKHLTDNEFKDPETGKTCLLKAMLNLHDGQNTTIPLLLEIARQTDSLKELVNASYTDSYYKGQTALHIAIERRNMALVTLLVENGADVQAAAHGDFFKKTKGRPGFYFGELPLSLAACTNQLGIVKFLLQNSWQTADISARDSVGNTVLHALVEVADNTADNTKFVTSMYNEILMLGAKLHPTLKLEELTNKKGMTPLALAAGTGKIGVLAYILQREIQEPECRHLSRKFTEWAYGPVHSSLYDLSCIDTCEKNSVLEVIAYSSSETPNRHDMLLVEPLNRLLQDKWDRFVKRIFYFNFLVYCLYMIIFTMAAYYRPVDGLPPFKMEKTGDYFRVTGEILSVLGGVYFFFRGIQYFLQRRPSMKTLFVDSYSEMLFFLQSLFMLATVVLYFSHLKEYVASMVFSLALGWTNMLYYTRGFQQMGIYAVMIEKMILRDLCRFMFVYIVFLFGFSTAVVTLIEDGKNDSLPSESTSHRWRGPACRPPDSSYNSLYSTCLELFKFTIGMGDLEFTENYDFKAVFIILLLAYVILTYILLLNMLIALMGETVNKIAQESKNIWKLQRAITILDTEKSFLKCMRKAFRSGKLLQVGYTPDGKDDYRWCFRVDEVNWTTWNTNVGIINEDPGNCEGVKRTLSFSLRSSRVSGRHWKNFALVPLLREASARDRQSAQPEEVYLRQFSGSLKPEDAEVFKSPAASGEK
Chain of Chromobox protein homolog 1 (Homo sapiens) (P83916 whole entry, looked up): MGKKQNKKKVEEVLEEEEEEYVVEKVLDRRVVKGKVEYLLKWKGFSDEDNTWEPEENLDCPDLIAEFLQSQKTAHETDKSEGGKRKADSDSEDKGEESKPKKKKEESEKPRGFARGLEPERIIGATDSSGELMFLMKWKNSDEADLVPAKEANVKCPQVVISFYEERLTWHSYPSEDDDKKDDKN

With `COC(=O)C1=C(C)NC(C)=C(C(=O)OCCN2CCN(C(c3ccccc3)c3ccccc3)CC2)C1c1cccc([N+](=O)[O-])c1` (configuration not stated), in experiment [1], the result was inactive.

For the compound `C[C@H]1C[C@@H]2[C@@H]([C@@H](O)C[C@@]3(C)[C@H]2CC[C@]3(O)C(=O)CO)[C@@]2(C)C=CC(=O)C=C12`, the compound was classed as inactive in [1].

Consider `COC(=O)C[C@](O)(CCCC(C)(C)O)C(=O)O[C@@H]1C(OC)=C[C@]23CCCN2CCc2cc4c(cc2[C@H]13)OCO4`, for which, in [1], the outcome was inactive.

With `COc1c(N2C[C@@H]3CCCN[C@H]3C2)c(F)cc2c(=O)c(C(=O)O)cn(C3CC3)c12`, in experiment [1], the compound was called inactive.

On to `CN1c2cc(O)c(N=NC(N)=O)cc2CC1S(=O)(=O)O` (configuration not stated), for which the result in [1] was inactive.

For the compound `COc1cc(C(=O)NS(=O)(=O)c2ccccc2C)ccc1Cc1cn(C)c2ccc(NC(=O)OC3CCCC3)cc12`, the outcome in experiment [1] was inactive.

`O=c1c2ccccc2nc2n1CCc1c-2[nH]c2ccccc12`: the outcome in experiment [2], in [3], in experiment [4], in experiment [5], in experiment [6] and in experiment [7] was inactive. In addition, the Potency in experiment [8] is 8.2 µM (active). Moreover, the activation in [9] is -4.5%.

Regarding `CCC1=C[C@@H]2CN(C1)Cc1c([nH]c3ccccc13)[C@@](C(=O)OC)(c1cc3c(cc1OC)N(C)[C@@H]1[C@@](O)(C(=O)OC)[C@H](OC(C)=O)[C@]4(CC)C=CCN5CC[C@]31[C@@H]54)C2`, in [1], the outcome was inactive.

In the case of `Nc1ccn([C@@H]2CS[C@H](CO)O2)c(=O)n1`, in experiment [1], the compound was called inactive.

Consider `CC(C)(C)NC(=O)[C@H]1CN(Cc2cccnc2)CCN1C[C@@H](O)C[C@@H](Cc1ccccc1)C(=O)N[C@H]1c2ccccc2C[C@H]1O`, for which, in experiment [1], the result was inactive.

For the compound `Nc1ccc(S(=O)(=O)Nc2ncccn2)cc1`, the compound was called inactive in [1].

For `CC=CC1=C(C(=O)O)N2C(=O)[C@H](NC(=O)[C@H](N)c3ccc(O)cc3)[C@@H]2SC1`, in experiment [1], the result was inactive.

For `CC[C@H](CO)Nc1nc(NCc2ccccc2)c2ncn(C(C)C)c2n1`, the outcome in experiment [10] and in experiment [4] was inactive. Besides, the activation in experiment [9] is 0.312%.

`O=C(O)CO.[NH2-].[NH2-].[Pt+2]`: the compound was called inactive in [1].

Turning to `Nc1ccn([C@@H]2O[C@H](CO)[C@H](O)C2(F)F)c(=O)n1`, the call in experiment [1] was inactive.

As to `CC1(C)O[C@@H]2C[C@@H]3[C@H]4C[C@@H](F)C5=CC(=O)C=C[C@]5(C)[C@@]4(F)[C@@H](O)C[C@]3(C)[C@]2(C(=O)CO)O1`, the compound was called inactive in experiment [1].

Regarding `CC[C@H]1CN2CCc3cc(OC)c(OC)cc3[C@H]2C[C@@H]1C[C@@H]1NCCc2cc(OC)c(OC)cc21`, in experiment [1], the compound was classed as inactive.

Take `O=c1[nH]c(=O)n(C2CCCO2)cc1F` (configuration not stated): the call in experiment [1] was inactive.
